From PubChem
Sampled rows, rich in hits. Any-hit rate of the full collection: about 7.2%.
Efflux pump mplx: antifungal efflux pump inhibition, Nile Red retention | S. cerevisiae Candida pump triplex | actives 0.44% (n = 330,000) | inhibition, % at 10 µM | AID 485275;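 active = plate passing quality check with inhibition over a set limit, or well fluorescence over plate mean plus 4 SD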;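 also: Nile Red retained in pooled yeast measured as flow cytometry median fluorescence; 0% = buffer negative control and 100% = Enniatin B positive control; higher means more Nile Red kept so more efflux inhibition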
Mot1-301 SUMO: inhibitors of SUMOylation pathway: yeast Mot1-301 growth rescue; actives 1% (n = 320,000); growth rescue, % at 18.8 µM; S. cerevisiae Mot1-301 growth rescue, ATP luminescence, 38.5C; percent above DMSO median, 100 means doubled;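 active = every valid replicate shows activation above 250% relative to neutral control wells; inactive = the rest, any valid replicate at or below 250%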;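 also: OY570 slx delta 5 strain wells were the positive control but not used for scaling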
ALR H2O2 inh: inhibitors of human sulfhydryl oxidase ALR; purified ALR, DTT oxidation, H2O2 HRP-luminol luminescence; inhibition, % (test concentration not listed); actives 3.8% (n = 290,000);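 active = mean replicate inhibition above about 79%, with every replicate also reaching it, limit read from the data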
AHR act: activators of human aryl hydrocarbon receptor | P35869 | AHR-responsive luciferase reporter cells, luminescence | activation, % at 5 µM | actives 2.5% (n = 320,000); in the data active = activation above about 47%;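 also: 0% = vehicle wells and 100% = reference agonist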
A1 inh: inhibitors of the anti-apoptotic protein A1, read as caspase activation. MEF A1-2A-BIM cells, Caspase-Glo 3/7 luminescence, 3 h; percent of clofoctol response, vehicle zero. caspase activation, % (no concentration beside the values). actives 0.066% (n = 330,000). AID 2462;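 active = over half of replicate activation scores above 10%, or exactly half above 10 with the replicate mean above 10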
VLA-4 inh: inhibition in a human VLA-4 binding assay. P13612. VLA-4 expressing cells, ligand binding flow cytometry. inhibition, % (about 7 µM as worked out from the volumes in the protocol). actives 0.2% (n = 330,000). AID 2557; in the data active = inhibition above about 50%
Starred values were filed as active, the others as inactive; / = not tested or not shown.

SMILES | Efflux pump mplx | Mot1-301 SUMO | ALR H2O2 inh | AHR act | A1 inh | VLA-4 inh
O=C(Nc1ccncc1)c1cc2ccccc2cc1O | -0.1 | -9.3 | -32.9 | 37.4 | -11.7 | 7.0
CCN(CC(=O)Nc1c(F)cccc1F)C(=O)c1nc2nccc(C)n2n1 | 0.1 | 3.2 | 14.4 | 0.0 | -0.3 | -1.9
Cc1ccc([N+](=O)[O-])cc1NC(=O)c1ccc(-c2ccccc2)cc1 | 0.0 | / | -7.0 | 67.1* | 0.3 | 2.6
S=c1[nH]nc(-c2cc(-c3ccccc3)n[nH]2)n1/N=C/c1ccc(Br)s1 | 0.1 | 7.4 | 9.0 | 18.2 | 0.1 | 18.3
COc1cc(/C=C2/C(=O)NN(c3ccc(Cl)c(Cl)c3)C2=O)cc([N+](=O)[O-])c1O | -0.4 | 21.2 | 98.4* | 3.1 | 0.7 | -6.3
COc1ccc(OC)c(/C=C2\SC(N3CCCCC3)=NC2=O)c1 | 0.3 | -17.6 | 47.4 | 74.2* | 0.7 | 4.1
Nc1ccccc1SCc1csc(-c2ccc(Cl)cc2)n1 | -0.2 | 21.7 | 98.4* | 36.5 | -1.6 | 16.1
CC(C)(C)OC(=O)N1CCC(c2c(C(=O)NC3CC3)cnn2-c2ccc(Cl)cc2)CC1 | 0.1 | 18.7 | -3.1 | 2.0 | 0.2 | 18.2
Cc1c(Cl)c(-c2n[nH]c(=S)n2-c2ccccc2)nn1C | -0.3 | -20.2 | 91.6* | -1.5 | -0.6 | 3.4
CC(=O)N1CCN(c2ccc(NCc3ccc(C)cc3)cc2)CC1 | 0.1 | -26.5 | 98.8* | 2.4 | 0.1 | 37.0
COc1ccc(OC)c(NC(=O)CCCNC(=O)Cn2cnc3sc(C)c(C)c3c2=O)c1 | -0.3 | -1.4 | 0.8 | 3.7 | 0.0 | -3.7
COc1ccc(N2CCN(c3nc4ccc(C)cn4c(=O)c3C=O)CC2)cc1 | 0.0 | -6.7 | 80.9* | -5.7 | -0.4 | 4.3
O=S(=O)(c1ccc(Cl)cc1)c1snnc1-c1ccccc1 | 0.0 | 307.1* | 2.3 | 1.4 | -1.0 | -0.1
CCN(CC)c1ccc(NC(=O)c2[nH]c(C)c(C(C)=O)c2C)c(C)c1 | -0.1 | -4.9 | 53.0 | 1.6 | 0.2 | -1.7
CCOc1ccc(CNc2ccc(S(N)(=O)=O)cc2)cc1 | 0.1 | -8.3 | / | 1.0 | 0.2 | 2.6
O=C(NNC(=S)NCc1ccccc1)c1cccc([N+](=O)[O-])c1 | 0.0 | 274.3 | 14.4 | -3.4 | -0.2 | 19.4
Clc1ccc(-c2nc3cnccn3c2Nc2ccc3c(c2)OCO3)cc1 | 0.0 | -6.1 | 97.6* | 16.8 | -1.1 | 0.6
COc1ccc(Br)cc1C(=O)Nc1ccc(O)cc1 | 0.0 | 3.5 | 99.1* | 42.0 | 0.0 | 8.8
CC(C)COP(=O)(OCC(C)C)C(O)c1ccc(N(C)C)cc1 (centres undefined) | 0.5 | -3.3 | 91.7* | 1.8 | 1.1 | -12.5
COCCn1nnnc1SCC(=O)NCc1ccc2c(c1)OCO2 | 0.1 | 5.4 | 96.1* | -0.1 | -0.6 | 0.5
CC(=O)Nc1cccc(NC(=O)c2ccco2)c1 | 0.0 | -6.2 | -15.1 | 7.5 | -0.4 | 6.3
COc1cccc2c1nc(C)c1cc(C)oc12 | 0.4 | / | -6.6 | 62.1* | 0.2 | 3.0
c1ccc(-c2nccc(-c3ccco3)n2)nc1 | 0.0 | -8.8 | 3.4 | -4.5 | -0.8 | -2.6
CC(C)(C)c1ccc(S(=O)(=O)NNC(=O)c2cc3ccccc3[nH]2)cc1 | 0.3 | -8.5 | 27.2 | 74.3* | -0.2 | 4.5
CCCN1CCc2nc(SCC(=O)Nc3ccc(C)c(Cl)c3)[nH]c(=O)c2C1 | 0.0 | 1.7 | 98.1* | 13.9 | 0.5 | -3.6
SMILES | Efflux pump mplx | Mot1-301 SUMO | ALR H2O2 inh | AHR act | A1 inh | VLA-4 inh
Cc1cc(C)c(Cc2c(C)nc3c(C(=O)NCc4ccco4)cnn3c2C)c(C)c1 | 0.0 | -8.4 | -3.9 | -2.8 | 0.6 | /
Cc1cc(N)n(-c2ccccc2C)n1 | -0.1 | 230.9 | -4.2 | 0.5 | 2.0 | 16.3
C=CCn1nnnc1SCC(=O)Nc1ccccc1C(=O)OC | -0.1 | -19.3 | -15.7 | 8.7 | -0.2 | -2.2
COc1cc2ccccc2cc1C(=O)Nc1ccc(Br)cn1 | 0.0 | -9.5 | -5.9 | / | -0.4 | 4.7
CSCc1ccc(C(=O)Nc2ccc(C(N)=O)cc2)cc1 | -0.1 | 2.3 | -5.7 | 12.9 | -7.0 | 0.0
COc1cc2c(cc1OC)C(=O)N1[C@H]3c4ccccc4OC[C@@H]3[C@H](c3ccccc3)[C@]1(C)C(=O)N2 | 0.0 | 182.9 | -6.1 | 6.5 | 0.3 | 3.6
